# Bioassay records (PubChem)
# A selection: hits, their analogues and other compounds. The true share with any hit is near 2.1%.
# KKLEB tox: cytotoxicity in KKLEB CF airway cells, primary screen, cytotoxicity control for CF NF-kB inhibitor project, cell-based, uHTS, fluorescence assay plates; KKLEB CF airway cells viability, ATPlite luminescence, overnight; stronger effect = lower value; cells stimulated with P. aeruginosa culture filtrate; activity change (cytotoxicity), % at 5 µM; AID 602141, 2011; actives 0.36% (n = 360,000);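 active = corrected activity change at or below -50% at 5 µM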
# PAX8 reporter: inhibitors of PAX8-driven TPO luciferase reporter, primary screen, RMG-I cells, single concentration; SteadyGlo, 24 h; inhibition, % at 12.6 µM; actives 1.2% (n = 360,000);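 active = mean replicate inhibition at least 60% with every replicate also reaching 60%; inconclusive = only one of the two criteria is met; inactive = mean below 60% and not all replicates reaching 60%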;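 also: luciferase light reporting Pax8 driven TPO promoter activity; plate controls were median of neutral control wells for no effect and mitoxantrone controls for full effect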
# EWS-Fli block: EWS/Fli-driven NR0B1 reporter inhibitors, primary screen, A673 cells, NR0B1 luciferase, luminescence, MLPCN library; viability-normalised; inhibition, % at 12.6 µM; actives 0.67% (n = 350,000);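 active = mean inhibition of at least 50% after viability correction, with every replicate also passing that limit; inconclusive = mean reaches 50% but only one of two replicates passes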;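 also: firefly luciferase signal divided by Alamar Blue viability fluorescence both relative to DMSO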
# CF NFkB inh: inhibitors of PAF-induced NF-kB signaling, primary screen, cell-based, GFP fluorescence, uHTS; KKLEB NF-kB-GFP reporter, GFP fluorescence overnight; AID 588850, 2011; actives 0.86% (n = 360,000); inhibition, % at 5 µM;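 active = at least 50% inhibition at 5 µM, scaled per plate between neutral and stimulator controls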;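 also: PAF is a Pseudomonas aeruginosa culture filtrate used as stimulus; plate controls were PAF-stimulated DMSO wells for no effect and unstimulated DMSO wells for full effect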
# HIF-2a block: HIF-2a reporter inhibitors, primary screen, luminescence, 786-0 RCC cells | AID 624352, 2012 | 786-0 RCC cells HIF-2a reporter, luciferase luminescence, overnight | inhibition, % at 18.8 µM | actives 0.72% (n = 360,000);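 active = inhibition of the luminescence signal of 40% or more relative to plate controls, in a single-dose primary screen at 18.75 µM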
# Mdm2 MdmX conf: retested Mdm2-MdmX interaction blockers, confirmation, cell-based, luminescence, single concentration, set 2 | shares compounds with HIF-2a block | SaOS-2 split-luciferase Mdm2/MdmX complementation | inhibition, % at 8 µM | actives 99% (n = 740) | AID 504601, 2011;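 active = mean inhibition of the luminescence signal across two replicates at or above 26 percent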
# Target sequence (O15151 whole entry, looked up): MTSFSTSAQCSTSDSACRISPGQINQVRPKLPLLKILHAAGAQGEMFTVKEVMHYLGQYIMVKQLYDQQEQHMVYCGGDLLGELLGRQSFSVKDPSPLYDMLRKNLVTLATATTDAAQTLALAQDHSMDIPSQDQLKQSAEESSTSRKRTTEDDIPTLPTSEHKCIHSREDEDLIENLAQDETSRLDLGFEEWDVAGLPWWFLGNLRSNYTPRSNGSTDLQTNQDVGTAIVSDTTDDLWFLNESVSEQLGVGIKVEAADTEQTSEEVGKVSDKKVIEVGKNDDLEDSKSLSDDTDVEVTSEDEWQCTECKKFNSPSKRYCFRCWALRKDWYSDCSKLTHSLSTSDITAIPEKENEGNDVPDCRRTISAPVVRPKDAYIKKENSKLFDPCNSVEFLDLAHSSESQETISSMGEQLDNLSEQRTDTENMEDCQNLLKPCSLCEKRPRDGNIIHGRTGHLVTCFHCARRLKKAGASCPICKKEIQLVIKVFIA
# Target sequence (Q00987 whole entry, looked up): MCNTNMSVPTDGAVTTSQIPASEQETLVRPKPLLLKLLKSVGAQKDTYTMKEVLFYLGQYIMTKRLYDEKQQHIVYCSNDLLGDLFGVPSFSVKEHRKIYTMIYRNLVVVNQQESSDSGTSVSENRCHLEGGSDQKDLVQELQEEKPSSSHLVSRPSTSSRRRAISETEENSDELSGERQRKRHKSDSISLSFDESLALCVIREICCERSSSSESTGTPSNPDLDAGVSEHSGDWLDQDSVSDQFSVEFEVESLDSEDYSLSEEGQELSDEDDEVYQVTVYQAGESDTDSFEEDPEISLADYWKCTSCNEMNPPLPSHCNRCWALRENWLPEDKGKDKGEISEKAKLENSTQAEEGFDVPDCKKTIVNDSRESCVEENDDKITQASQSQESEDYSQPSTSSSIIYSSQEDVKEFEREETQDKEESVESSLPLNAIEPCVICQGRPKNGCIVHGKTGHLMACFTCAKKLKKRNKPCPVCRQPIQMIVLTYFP
# HIF-2a inh conf: HIF-2a reporter inhibitor retest, confirmation, luminescence, 786-0 RCC cells; shares compounds with HIF-2a block; HIF-2a luciferase reporter luminescence, overnight; inhibition, % at 18.8 µM; actives 56% (n = 1,800); AID 651580, 2012;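 active = mean inhibition across four replicates of at least 40 percent at the single tested concentration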
# HIF-1a cs: HIF-1a luciferase reporter signal reduction – MiaPaCa-2 cells, single concentration, counter-screen for HIF-2a inhibitor project, confirmation | inhibition, % at 18.8 µM | actives 72% (n = 1,800) | MiaPaCa-2 HIF-1a luciferase reporter, desferoxamine, overnight | shares compounds with HIF-2a block;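 active = mean inhibition of the reporter signal across four replicates at the single tested dose of 50% or more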
# An asterisk follows results filed as active; ? = inconclusive; . = not tested or not shown; ! = not confirmed by another sample.
SMILES,KKLEB tox,PAX8 reporter,EWS-Fli block,CF NFkB inh,HIF-2a block,HIF-2a inh conf,HIF-1a cs,others
O=C(N/N=C/c1sc(N2CCOCC2)nc1-c1ccccc1)c1cccc(S(=O)(=O)N2CCCC2)c1,5,74*,20,-26,32,.,.,Mdm2 MdmX conf=80*
CO[C@@H]1CN(C)C(=O)c2cc(NC(=O)NC3CCCCC3)ccc2OC[C@H](C)N(CCc2ccccc2)C[C@@H]1C,.,.,4,.,.,.,.,
COC(=O)CCn1nnc(-c2ccc(C(C)C)cc2)n1,10,-3,.,-6,91*,96*,75*,
COc1ccc2c3c(n(C)c2c1)[C@H](CO)NCC31CN(C(=O)c2ccc(F)cc2)C1,.,.,5,.,.,.,.,
O=C(OCc1cccc(C(F)(F)F)c1)c1cc([N+](=O)[O-])ccc1N1CCOCC1,-8,9,10,16,4,.,.,
O=C(/C=C/c1ccccc1)CC(O)(c1ccccc1)C(F)(F)F (stereo not given),-58*,.,.,53*,73*,44*,104*,
COCC(=O)N1[C@H](CO)[C@H](c2ccc(-c3cccc(OC)c3)cc2)C12CN(C(C)=O)C2,.,-8,-6,.,.,.,.,
CCc1ccc(-c2nc(CS(=O)CC(=O)NCc3ccccc3)c(C)o2)cc1 (stereo not given),0,11,46,-3,50*,45*,55*,
O=C(Nc1cccc(C(F)(F)F)c1)Nc1nnc([C@H]2C[C@H](O)[C@@H](CO)O2)s1,-9,-27,-20,10,16,.,.,
CCN1CCN(C(=S)c2ccc(-c3ccccc3)cc2)CC1,6,13,21,-10,80*,95*,78*,
O=C(CCl)Nc1cc2[nH]c(=O)[nH]c2cc1Br,-20,91*,?,-22,-6,.,.,Mdm2 MdmX conf=103*
CC(C)[C@H](NC(=O)c1ccccc1)C(=O)OCc1nnc(-c2ccccc2)o1,2,4,8,-15,3,.,.,
C[C@@H]1CN([C@H](C)CO)C(=O)c2cc(NS(=O)(=O)c3ccc(Cl)cc3)ccc2O[C@@H](C)CCCCO[C@@H]1CN(C)S(=O)(=O)c1ccccc1,.,23,4,.,.,.,.,
CCC(=O)N(C)C[C@H]1Oc2cc(C3=CCCCC3)ccc2S(=O)(=O)N([C@@H](C)CO)C[C@@H]1C,.,.,13,.,.,.,.,
COc1ccc(NC(=O)Nc2ccc3c(c2)C(=O)N([C@H](C)CO)C[C@@H](C)[C@@H](CN(C)C(=O)Nc2cccc4ccccc24)O3)cc1,.,46,9,.,.,.,.,
CCNC(=O)NC(=O)COC(=O)CCCSc1nc2ccccc2s1,-1,10,0,11,60*,86*,60*,
CCS(=O)(=O)c1nc(S(=O)(=O)c2ccc(C)cc2)c(N2CCN(CCO)CC2)s1,6,23,.,-15,6,.,.,
CO[C@H]1O[C@H](CO)[C@@H](OC(=O)Nc2cccc(F)c2)[C@H](OC(=O)Nc2ccc3c(c2)OCO3)[C@H]1OC(=O)Nc1ccc2c(c1)OCO2,.,-5,0,.,.,.,.,
CCC[C@H](CN[C@@H](CNC)[C@H](C)CC)NCCc1cc(C(F)(F)F)cc(C(F)(F)F)c1,-49,97*,52*,13,12,.,.,Mdm2 MdmX conf=103*
CC(C)(C)c1nc(SCC(=O)Nc2nc3c(s2)CCCC3)c2ccccc2n1,-42,.,.,26,-5,.,.,Mdm2 MdmX conf=101*
CCn1c(=O)oc2cc(NC(=O)CCl)ccc21,17,45,30,-62,40*,18,84*,
Cc1noc(C)c1NC(=O)N(C)C[C@H]1Oc2c(NS(=O)(=O)c3cn(C)cn3)cccc2C(=O)N([C@@H](C)CO)C[C@H]1C,.,.,-5,.,.,.,.,
COc1ccc(Cn2c(SCc3ccc(C)cc3)nc3cc(OC)c(OC)cc3c2=N)cc1Cl,-94*,109*,.,96*,91*,60*,105*,Mdm2 MdmX conf=103*
CCC(=O)N[C@@H]1CC[C@H](CCn2cc(C3CC3)nn2)O[C@@H]1CO,.,-4,-3,.,.,.,.,
CCCC(=O)OCCNc1cc(Sc2nc3ccccc3[nH]2)c2nonc2c1[N+](=O)[O-],-66*,86*,.,92*,94*,69*,74*,Mdm2 MdmX conf=103*
SMILES,KKLEB tox,PAX8 reporter,EWS-Fli block,CF NFkB inh,HIF-2a block,HIF-2a inh conf,HIF-1a cs,others
CN(C)C(=O)C[C@@H]1C[C@H]2c3cc(NS(=O)(=O)c4ccc(F)cc4)ccc3O[C@H]2[C@@H](CO)O1,.,-5,-4,.,.,.,.,
COc1cc2c(cc1OC)C(C1C(=O)CC(C)(C)CC1=O)N(C(=O)CCl)CC2 (stereo not given),-1,5,-2,-18,3,.,.,
O=[N+]([O-])c1cccnc1S(=O)(=O)c1ccccc1,-68*,110*,44,82*,55*,20,-1,Mdm2 MdmX conf=102*
C[C@@H]1CCCCO[C@@H](CN(C)Cc2ccc(C(F)(F)F)cc2)[C@H](C)CN([C@H](C)CO)C(=O)c2cc(NC(=O)c3ccncc3)ccc2O1,.,35,12,.,.,.,.,
CCc1ccc(-n2c(SCC(=O)c3ccc4c(c3)NC(=O)CO4)nc3ccccc3c2=O)cc1,-4,-5,16,-8,9,.,.,
O=C(C[C@H]1CC[C@H]2[C@@H](COC[C@@H](O)CN2C(=O)c2cccnc2)O1)NC1Cc2ccccc2C1,.,-14,7,.,.,.,.,
CN(CCO)c1cc(Sc2nc3ccccc3s2)c2nonc2c1[N+](=O)[O-],-4,.,53*,18,86*,89*,73*,
Cc1ccccc1OCc1n(CC(=O)OC2CC(C)CCC2C(C)C)c2ccccc2[n+]1C (stereo not given),-83*,105*,?,83*,94*!,37,107*,Mdm2 MdmX conf=102*
O=C(Cc1ccccn1)N[C@H]1CC[C@H](CCn2cc(-c3cccnc3)nn2)O[C@H]1CO,.,11,3,.,.,.,.,
C[C@@H]1CN([C@H](C)CO)C(=O)c2cc(NC(=O)Cc3ccccc3)ccc2O[C@@H](C)CCCCO[C@H]1CN(C)S(=O)(=O)c1ccc(F)cc1,.,15,11,.,.,.,.,
O=C(/C=C/c1ccc(F)cc1)c1ccccc1Br,-37,19,.,57*,59*,43*,106*,
CCOc1cc(NC(=O)CCl)c(OCC)cc1NC(=O)CCl,-31,76*,45,18,23,.,.,Mdm2 MdmX conf=103*
CCCC(=O)N1CCC2(CC1)CN(C(=O)c1ccc(F)cc1)[C@H](CO)c1[nH]c3cc(OC)ccc3c12,.,-6,1,.,.,.,.,
